Test results as given in the supplement of paper PMC10338343.
± gives the standard deviation.

Each sequence was assayed on EfPiwi piRISC loaded with piRNA #1 (26 nt) (assay: pre-steady-state target cleavage rate (min^-1); auxiliary factor: 500 nM Ephydatia muelleri Gtsf1; guide: piRNA #1 5'p-UGAGGUAGUAGGUUGUAUAGUAUCCA; MIWI and MILI are mouse PIWI proteins and EfPiwi is from a freshwater sponge; tags in brackets are library labels; higher = faster piRNA-guided slicing of the target).
Experimental: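 Cleave-'n-Seq: a library of target RNAs (target site in constant flanks) at […] was incubated with 1 nM active freshwater sponge Ephydatia fluviatilis Piwi piRISC (synthetic 5'-monophosphorylated piRNA guide) with or without 500 nM EmGtsf1 at 33 °C for 1 min to 16 h. Uncleaved targets were sequenced and the pooled three trials fitted to a burst-and-steady-state model to give the pre-steady-state cleavage rate (min^-1). Sequence is the target site only. Fits with R² ≤ 0 are excluded.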

**Q.** With GGAGACCUAUGAUAUGUUCCUACUACUCUCA as the sequence, how does the “pre-steady-state target cleavage rate” value read?
**A.** < 0.0001

**Q.** For GGAGACGAAACUAAACAACCUACUACCUCA, which “pre-steady-state target cleavage rate” value is on record?
**A.** 0.00324 ± 0.0032

**Q.** How did the “pre-steady-state target cleavage rate” value turn out when GGAGACGAUACUAUACUACCUAGUACCUCA was run?
**A.** 0.00268 ± 0.0016

**Q.** Which “pre-steady-state target cleavage rate” value does the source give for GGAGUCGAUACUAUACAACCUAGUACCUCA here?
**A.** 0.00334 ± 0.0014

**Q.** For GGAGACCUUACUAUUACAACCUACUACCUCA, which “pre-steady-state target cleavage rate” value is on record?
**A.** 0.00484 ± 0.0035

**Q.** For GGAGUGGACUACUAUACAACCUACUACCUCA, which “pre-steady-state target cleavage rate” value is on record?
**A.** 0.0107 ± 0.0041

**Q.** GGAGUGCAUACUAUACAACCUAGUACCUCA was tested. Which “pre-steady-state target cleavage rate” value did it give?
**A.** 0.00414 ± 0.0018

**Q.** With GGAGACGAUAGUAAACAACCUACUACCUCA as the sequence, how does the “pre-steady-state target cleavage rate” value read?
**A.** 0.00554 ± 0.004

**Q.** Which “pre-steady-state target cleavage rate” value does the source give for GGAGAGGAUACUAUACAACGCUACUACCUCA here?
**A.** 0.00523 ± 0.0033

**Q.** With GGAGACGAUUCUAUUCAACCUACUACCUCA as the sequence, how does the “pre-steady-state target cleavage rate” value read?
**A.** 0.00706 ± 0.0046

**Q.** GGAGACCUUACGAUACAACCUACUACCUCA was tested. Which “pre-steady-state target cleavage rate” value did it give?
**A.** 0.0548 ± 0.021

**Q.** For GGAGACGAUACUCAUACAACCUACUACCUCA, which “pre-steady-state target cleavage rate” value is on record?
**A.** 0.0151 ± 0.0063

**Q.** GGAGACGUUACUAUACAACCUAGUACCUCA was tested. Which “pre-steady-state target cleavage rate” value did it give?
**A.** 0.00427 ± 0.0015

**Q.** For GGAGACCUAUGAAUAGAACCUACUAGCUCA, which “pre-steady-state target cleavage rate” value is on record?
**A.** < 0.0001

**Q.** Which “pre-steady-state target cleavage rate” value does the source give for GGAGUGCAUACUAUACAACCUACUACGUCA here?
**A.** 0.00318 ± 0.0018

**Q.** GGAGACGAUACUAUACAACUCUACUACCUCA was tested. Which “pre-steady-state target cleavage rate” value did it give?
**A.** 0.00452 ± 0.0031

**Q.** With GGAGACGAUACUAUACAACCUAAUACCUCA as the sequence, how does the “pre-steady-state target cleavage rate” value read?
**A.** 0.00553 ± 0.0025

**Q.** With GGAGACGAUACUAUAGAACCUACUACGUCA as the sequence, how does the “pre-steady-state target cleavage rate” value read?
**A.** 0.002 ± 0.0014

**Q.** GGAGACCUAUCUAUACAACCUGCUACCUCA was tested. Which “pre-steady-state target cleavage rate” value did it give?
**A.** 0.00697 ± 0.0045

**Q.** How did the “pre-steady-state target cleavage rate” value turn out when GGAGAGGAUUCUAUACAACCAACUACCUCA was run?
**A.** 0.00361 ± 0.0027

**Q.** With GGAGAGGAUACUAUACAACCAACUACCUGA as the sequence, how does the “pre-steady-state target cleavage rate” value read?
**A.** 0.00332 ± 0.0017

**Q.** How did the “pre-steady-state target cleavage rate” value turn out when GGAGACCAUUCUAUACAACCUAGUACCUCA was run?
**A.** 0.00433 ± 0.0024

**Q.** Which “pre-steady-state target cleavage rate” value does the source give for GGAGACGAUACUAUACAACCAAGUACCUCA here?
**A.** 0.00215 ± 0.0019

**Q.** GGAGUGGAUACUAUACAACCUAGAACCUCA was tested. Which “pre-steady-state target cleavage rate” value did it give?
**A.** 0.00464 ± 0.0024

**Q.** For GGAGACCAUACUAUACAACCUACUACCUCCA, which “pre-steady-state target cleavage rate” value is on record?
**A.** 0.0119 ± 0.0039

**Q.** For GGAGACCUAACUAUACAACCUACUACCGUCA, which “pre-steady-state target cleavage rate” value is on record?
**A.** 0.0162 ± 0.0091

**Q.** With GGAGAGGAUAAUAUACAACCUACUACCUCA as the sequence, how does the “pre-steady-state target cleavage rate” value read?
**A.** 0.00772 ± 0.0036

**Q.** With “GGAGACCUAUCUAUACAACCUACUACCUCC [g2:g20:cont:t1C]” as the sequence, how does the “pre-steady-state target cleavage rate” value read?
**A.** 0.0049 ± 0.0034

**Q.** With GGAGAGGAUACUAUACAACCUACUUCCUGA as the sequence, how does the “pre-steady-state target cleavage rate” value read?
**A.** 0.00331 ± 0.0022

**Q.** For GGAGACCUAUCUAUACAACCUACUACCUUCA, which “pre-steady-state target cleavage rate” value is on record?
**A.** 0.0604 ± 0.023

**Q.** Which “pre-steady-state target cleavage rate” value does the source give for GGAGAGUAUACUAUACAACCUACUACCUCA here?
**A.** 0.0182 ± 0.0087

**Q.** For GGAGACGAUACGAUACAACCUACUACCUCA, which “pre-steady-state target cleavage rate” value is on record?
**A.** 0.049 ± 0.019

**Q.** Which “pre-steady-state target cleavage rate” value does the source give for GGAGACGAUACUAUACAACCAACUAGCUCA here?
**A.** 0.00457 ± 0.0027

**Q.** GGAGACCAUACUAUACAACCUACUACGACA was tested. Which “pre-steady-state target cleavage rate” value did it give?
**A.** 0.00532 ± 0.0028

**Q.** GGAGACCAUACUAUACUACCUACUACGUCA was tested. Which “pre-steady-state target cleavage rate” value did it give?
**A.** 0.0039 ± 0.0028

**Q.** How did the “pre-steady-state target cleavage rate” value turn out when GGAGAGGAUACUAUACAACCUAGAUCCUCA was run?
**A.** 0.00241 ± 0.0021

**Q.** With GGAGAGGAAACUAUUCAACCUACUACCUCA as the sequence, how does the “pre-steady-state target cleavage rate” value read?
**A.** 0.013 ± 0.0061

**Q.** With GGAGUGGAUUCUAUACUACCUACUACCUCA as the sequence, how does the “pre-steady-state target cleavage rate” value read?
**A.** 0.00505 ± 0.0034

**Q.** GGAGAGGAUACUUACAACCUACUACCUCA was tested. Which “pre-steady-state target cleavage rate” value did it give?
**A.** 0.00543 ± 0.0036

**Q.** How did the “pre-steady-state target cleavage rate” value turn out when GGAGAGGAUACUAUACAAGCUACUUCCUCA was run?
**A.** 0.00375 ± 0.0015
